# Values joined by “and” are separate entries in the source; they are usually repeats but may differ in a detail not shown here. Identical values can stand only once. Unmarked numbers belong to inactive results. Records with an inconclusive call do not appear. A call without a number means that no potency is given here. Active and inactive are the calls of the source. Unless noted, calls come from the whole dose curve; as a rule, active = well fitted curve in either direction with a large enough effect (not every such curve was filed as active); inconclusive = small, poorly fitted or top-dose-only effect, or another doubt; inactive = flat fitted curve, though single readings scatter.
# Experiments:
# [1] = Stat Signaling Pathway (AID 446);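 note: ME-180 cervical cancer cells given 40 pM IL-6 alongside compound; SIE-controlled beta-lactamase reporter measured as 460/530 nm FRET emission ratio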
# Outline: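 ME-180 SIE-bla cells; overnight plating; cpd + IL-6 40 pM, 5 h, 37 C; LiveBLAzer 2.5 h RT; 460/530 nm emission ratio. Normalized to 300 pM IL-6 and 125 nM JAK inhibitor controls.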
# [2] = molecular target: Glucocorticoid receptor (Homo sapiens) (UniProt P04150); assay: GR-GFP Redistribution (AID 450;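 active = compounds whose dose series gives a full or clear partial fitted curve of increased nuclear translocation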; note: potency is the fitted concentration of half-maximal effect); details: U2OS GR-GFP nuclear translocation, laser cytometry, 2 h
# [3] = molecular target: Glucocorticoid receptor (Homo sapiens) (UniProt P04150); assay: GR-EFC Redistribution (AID 451; calls by dose curve; note: potency is the fitted concentration of half-maximal effect); details: CHO-K1 GR-EFC translocation, beta-gal luminescence, 2 h
# Outline: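 CHO-K1 cells stably expressing nuclear-localized β-gal enzyme acceptor and GR fused C-terminally to the enzyme donor fragment; ligand-driven nuclear translocation restores β-gal by complementation. Compounds titrated up to 46 uM final, 2 h at 37 °C; luminescence read.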
# [4] = molecular target: Mitogen-activated protein kinase 10 (Mus musculus) (UniProt Q61831); assay: JNK3 AlphaScreen Assay (AID 530);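 note: kinase came from lysate of stimulated human HepG2 cells; signal reports phosphorylation of biotinylated GST-cJun 1-79 at Ser73 with 10 µM ATP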
# Outline: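 JNK3 came from HepG2 lysates pre-activated with IL-1beta and TNF-alpha and phosphorylated biotinylated GST-cJun (1-79) at 10 uM ATP, pH 7.6, room temperature. Compounds were titrated. AlphaScreen signal used anti-phospho-cJun (Ser73) antibody.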
# [5] = molecular target: 3',5'-cyclic-AMP phosphodiesterase 4B (Homo sapiens) (UniProt Q07343); assay: qHTS Assay for Inhibitors of PDE-IV (AID 607; active = well fitted activation curve with a large enough effect in the main read-out, with a control signal flat, not every such curve was filed as active)
# Outline: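 ACTOne HEK293 cells carry a modified cAMP-gated CNG channel and express endogenous PDE4; plated 1000 cells/well, compounds up to 22.9 uM final. Membrane-potential dye fluorescence (ex 535/em 590) was read; parental cells received 10 uM forskolin + 100 uM RO 20-1724.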
# [6] = Cell Viability - NIH 3T3 (AID 541; active = well fitted curve in the direction sought with a large enough effect; an effect the other way counts as inactive or inconclusive; note: nearly all actives have a fitted effect of over 25% in size); details: NIH 3T3 cell viability, qHTS; activity change, negative = cytotoxicity: at 92.2 µM (top of the series)
# Outline: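 NIH 3T3 mouse embryo fibroblasts (1000 cells/well) were plated in complete medium and treated with compound for 40 hr at 37 °C. Viability was read as intracellular ATP by CellTiter-Glo luminescence; AC50 values came from Hill-equation fits of concentration-response data.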
# [7] = Cell Viability - H-4-II-E (AID 543; active = well fitted curve in the direction sought with a large enough effect; an effect the other way counts as inactive or inconclusive; note: nearly all actives have a fitted effect of over 35% in size; note: potency is the fitted concentration of half-maximal effect)
# Outline: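 Rat hepatoma H-4-II-E cells (1500/well) were plated, incubated 5 hr at 37 °C, then exposed to compounds for 40 hr at 37 °C. Cellular ATP was read by CellTiter-Glo luminescence; AC50 came from Hill-equation fits of concentration-response data.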
# [8] = Cell Viability - Renal Proximal Tubule (AID 545; active = well fitted curve in the direction sought with a large enough effect; an effect the other way counts as inactive or inconclusive; note: nearly all actives have a fitted effect of over 40% in size); details: renal proximal tubule cells viability, primary cells of rat origin; activity change, negative = cytotoxicity: at 91.7 µM (top of the series)
# Outline: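 Rat renal proximal tubule primary cells, 1000/well, exposed to compounds for 40 hr at 37 °C in complete medium; cellular ATP read by CellTiter-Glo luminescence. AC50 from concentration-response fitted with standard Hill equation.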
# [9] = Cell Viability - Mesenchymal (AID 546; active = well fitted curve in the direction sought with a large enough effect; an effect the other way counts as inactive or inconclusive;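 note: cells exposed to compound for 40 hours before reading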; note: potency is the fitted concentration of half-maximal effect); details: mesenchymal cells viability, qHTS; activity change, negative = cytotoxicity: at 91.7 µM (top of the series)
# Outline: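 Normal human renal glomerulus-derived kidney mesenchymal cells, 1000 per well in complete medium, were treated with compounds for 40 hr at 37 °C. Viability was read as intracellular ATP by CellTiter-Glo luminescence; AC50 values came from Hill-equation fits of qHTS concentration-response data.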
# [10] = Cellular Toxicity (caspase-3) HUV-EC-C (AID 656; active = well fitted curve in the direction sought with a large enough effect; an effect the other way counts as inactive or inconclusive)
# Outline: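 HUV-EC-C cells (1000/well) in complete medium, compound-treated 16 h at 37 °C; caspase-3/7 activity read by Caspase-Glo 3/7 luminescence. Normalized to DMSO (basal) and 100 uM tamoxifen (100%); AC50 from Hill-equation concentration-response fits.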
# [11] = Cellular Toxicity (caspase-3) SHSY5Y (AID 657; active = well fitted curve in the direction sought with a large enough effect; an effect the other way counts as inactive or inconclusive)
# Outline: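 SH-SY5Y human neuroblastoma cells, 1500/well, exposed to compound for 16 hours at 37 °C in complete medium. Caspase-3/7 activity read by Caspase-Glo luminescence after 1 hr at room temperature, normalized to DMSO and 10 uM staurosporine; AC50 from Hill fit.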
# [12] = Cellular Toxicity (caspase-3) Mesangial (AID 660; active = well fitted curve in the direction sought with a large enough effect; an effect the other way counts as inactive or inconclusive;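 note: cells exposed to compound for 16 h before the caspase read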)
# Outline: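 Human renal glomerular mesangial cells (1000/well) were treated with compounds for 16 h at 37 °C in complete medium, then caspase 3/7 activity was read by Caspase-Glo luminescence. Data were normalized to DMSO and 100 uM tamoxifen; AC50 from Hill fits.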
# [13] = Cellular Toxicity (caspase-3) H-4-II-E (AID 663; active = well fitted curve in the direction sought with a large enough effect; an effect the other way counts as inactive or inconclusive;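 note: cells exposed to compound for 16 hr before readout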)
# Outline: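 Luminescence from caspase-cleaved aminoluciferin substrate, read 20 min after reagent addition, reports caspase 3/7 activation in rat H-4-II-E cells after 16 hr compound exposure. Normalized to DMSO (basal) and 100 uM tamoxifen (100%); AC50 from Hill fits.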
# [14] = Cellular Toxicity (caspase-3) Hek293 (AID 664; active = well fitted curve in the direction sought with a large enough effect; an effect the other way counts as inactive or inconclusive;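 note: cells exposed to compound for 16 h at 37 °C before readout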)
# Outline: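 HEK293 cells were exposed to compounds in complete medium for 16 hr at 37 °C, then caspase-3/7 activity was read by Caspase-Glo 3/7 luminescence after 20 min at room temperature. Data normalized to DMSO and 100 uM tamoxifen; AC50 from Hill fits.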
# [15] = Cell Viability - N2a (AID 540; active = well fitted curve in the direction sought with a large enough effect; an effect the other way counts as inactive or inconclusive; note: nearly all actives have a fitted effect of over 45% in size)
# Outline: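 Mouse neuroblastoma N2a cells (1500/well) were preincubated 5 hr at 37 °C, then exposed to compounds for 40 hr at 37 °C in complete medium. Viability was read as intracellular ATP by CellTiter-Glo luminescence; AC50 from Hill fits.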
# [16] = Cell Viability - HUV-EC-C (AID 542; active = well fitted curve in the direction sought with a large enough effect; an effect the other way counts as inactive or inconclusive; note: nearly all actives have a fitted effect of over 35% in size)
# Outline: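 HUV-EC-C normal human vascular endothelial cells, 1000 cells/well, pre-incubated 5 hr at 37 °C, then exposed to compounds for 40 hr at 37 °C in complete medium. Viability measured as intracellular ATP by CellTiter-Glo luminescence; AC50 from Hill fits.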
# [17] = Cell Viability - SH-SY5Y (AID 544; active = well fitted curve in the direction sought with a large enough effect; an effect the other way counts as inactive or inconclusive; note: nearly all actives have a fitted effect of over 55% in size)
# Outline: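 Human neuroblastoma SH-SY5Y cells (1500/well) in complete medium were exposed to compounds for 40 hr at 37 °C; intracellular ATP was then quantified by CellTiter-Glo luminescence after 20 min at room temperature. AC50 came from Hill-equation concentration-response fits.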
# [18] = Cellular Toxicity (caspase-3) HepG2 (AID 654; active = well fitted curve in the direction sought with a large enough effect; an effect the other way counts as inactive or inconclusive;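 note: cells exposed to compound for 16 hours before reading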)
# Outline: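 HepG2 cells (1500/well) in complete medium were treated with compounds for 16 hr at 37 °C. Caspase-3/7 activity was then read as luminescence from peptide-aminoluciferin cleavage. AC50 came from Hill fits, normalized to DMSO and 100 uM tamoxifen.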
# [19] = Cellular Toxicity (caspase-3) Jurkat (AID 655; active = well fitted curve in the direction sought with a large enough effect; an effect the other way counts as inactive or inconclusive;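 note: cells exposed to compound for 16 h at 37 °C before reading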)
# Outline: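 Jurkat cells (5000/well) in complete medium exposed 16 h at 37 C; caspase-3/7 activity read by Caspase-Glo luminescence after 20 min at room temperature. Normalized to DMSO and 100 uM tamoxifen; AC50 from Hill fits.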
# [20] = Cellular Toxicity (caspase-3) BJ (AID 658; active = well fitted curve in the direction sought with a large enough effect; an effect the other way counts as inactive or inconclusive)
# Outline: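 Luminescent aminoluciferin-substrate cleavage reports caspase 3/7 activity in normal human BJ fibroblasts after 16 hr compound exposure at 37 °C. Normalized to DMSO (basal) and 10 uM staurosporine (100%); AC50 from Hill fit of concentration-response.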
# 3',5'-cyclic-AMP phosphodiesterase 4B (Homo sapiens), sequence (Q07343 whole entry, looked up): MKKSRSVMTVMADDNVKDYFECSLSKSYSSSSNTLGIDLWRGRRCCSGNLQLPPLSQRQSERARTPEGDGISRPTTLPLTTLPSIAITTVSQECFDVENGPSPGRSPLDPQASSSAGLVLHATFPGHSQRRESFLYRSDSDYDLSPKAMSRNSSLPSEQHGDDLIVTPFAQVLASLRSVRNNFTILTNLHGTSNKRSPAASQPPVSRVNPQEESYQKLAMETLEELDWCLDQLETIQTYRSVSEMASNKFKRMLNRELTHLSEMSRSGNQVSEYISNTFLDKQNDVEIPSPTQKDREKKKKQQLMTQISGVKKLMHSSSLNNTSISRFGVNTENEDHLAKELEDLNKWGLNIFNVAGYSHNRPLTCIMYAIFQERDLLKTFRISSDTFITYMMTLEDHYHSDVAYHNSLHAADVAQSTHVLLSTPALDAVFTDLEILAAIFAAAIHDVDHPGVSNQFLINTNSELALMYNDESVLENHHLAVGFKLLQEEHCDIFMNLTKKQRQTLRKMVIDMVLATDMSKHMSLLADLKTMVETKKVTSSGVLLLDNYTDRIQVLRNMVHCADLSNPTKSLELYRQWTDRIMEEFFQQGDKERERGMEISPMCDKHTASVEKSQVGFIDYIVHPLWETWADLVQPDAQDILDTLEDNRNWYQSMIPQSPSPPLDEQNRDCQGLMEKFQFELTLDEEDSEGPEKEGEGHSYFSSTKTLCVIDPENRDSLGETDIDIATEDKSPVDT
# Glucocorticoid receptor (Homo sapiens), sequence (P04150 whole entry, looked up, the tested form may be a part): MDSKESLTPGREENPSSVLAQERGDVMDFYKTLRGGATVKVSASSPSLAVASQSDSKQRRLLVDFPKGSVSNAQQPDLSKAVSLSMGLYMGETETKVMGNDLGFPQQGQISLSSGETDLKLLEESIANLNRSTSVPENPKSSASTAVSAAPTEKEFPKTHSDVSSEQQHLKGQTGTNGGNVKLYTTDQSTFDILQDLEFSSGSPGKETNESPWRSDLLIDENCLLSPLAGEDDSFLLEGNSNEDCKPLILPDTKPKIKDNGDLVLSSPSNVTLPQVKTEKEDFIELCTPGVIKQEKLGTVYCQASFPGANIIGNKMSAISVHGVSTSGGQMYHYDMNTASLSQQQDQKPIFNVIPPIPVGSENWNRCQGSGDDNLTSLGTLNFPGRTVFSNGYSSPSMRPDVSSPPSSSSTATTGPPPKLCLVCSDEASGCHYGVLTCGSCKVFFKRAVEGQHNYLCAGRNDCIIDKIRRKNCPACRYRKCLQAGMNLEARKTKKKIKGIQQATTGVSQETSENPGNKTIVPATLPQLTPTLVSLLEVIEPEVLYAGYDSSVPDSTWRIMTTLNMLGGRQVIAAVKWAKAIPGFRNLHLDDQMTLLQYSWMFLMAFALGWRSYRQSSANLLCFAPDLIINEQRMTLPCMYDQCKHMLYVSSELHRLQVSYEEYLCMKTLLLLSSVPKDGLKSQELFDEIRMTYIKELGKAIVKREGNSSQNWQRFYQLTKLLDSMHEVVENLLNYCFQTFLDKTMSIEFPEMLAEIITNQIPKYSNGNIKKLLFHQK
smiles,measurement,setting,value
c1ccc2c(c1)CCCC2C1=NCCN1 (configuration not stated),outcome,[1],inactive
CN1CCN(CC(=O)N2c3ccccc3C(=O)Nc3cccnc32)CC1,outcome,[1],inactive
same,Potency,[2],> 46 µM and > 20.6 µM
same,Potency,[3],> 46 µM and > 20.6 µM
same,Potency,[4],inactive
same,Potency,[5],inactive
CN(C)C(=O)Oc1ccc[n+](C)c1,outcome,[1],inactive
same,Potency,[2],> 46 µM and > 20.6 µM
same,Potency,[3],> 46 µM
same,Potency,[4],inactive
same,Potency,[5],inactive
O=C(O)CN(CCN(CC(=O)O)CC(=O)O)CCN(CC(=O)O)CC(=O)O,outcome,[1],inactive
same,Potency,[2],> 46 µM and > 20.6 µM
same,Potency,[3],> 46 µM and > 20.6 µM
same,Potency,[4],inactive
same,Potency,[5],inactive
C[C@]12CCC(=O)C=C1CC[C@@H]1[C@@H]2C(=O)C[C@@]2(C)[C@H]1CC[C@]2(O)C(=O)CO,outcome,[1],inactive
same,Potency,[2],0.818 µM (active)
OC(CCN1CCCCC1)(c1ccccc1)C1CCCCC1 (configuration not stated),outcome,[1],inactive
Nc1nc(N)c2nc(-c3ccccc3)c(N)nc2n1,outcome,[1],inactive
same,Potency,[2],> 46 µM and > 20.6 µM
same,Potency,[3],> 46 µM and > 20.6 µM
same,Potency,[4],inactive
same,"activity change, negative = cytotoxicity",[6],-88.4% (active)
same,Potency,[7],316 nM (active)
same,"activity change, negative = cytotoxicity",[8],-93% (active)
same,Potency,[9],25.1 µM (active)
same,Potency,[5],inactive
same,outcome,[10],inactive
same,outcome,[11],inactive
same,outcome,[12],inactive
same,outcome,[13],inactive
same,outcome,[14],inactive
CN(C)[C@@H]1C(=O)C(C(N)=O)=C(O)[C@@]2(O)C(=O)C3=C(O)c4c(O)ccc(Cl)c4[C@@H](O)[C@H]3C[C@@H]12,outcome,[1],inactive
same,Potency,[2],> 20.6 µM
CC(=O)OCC1=C(C(=O)O)N2C(=O)[C@@H](NC(=O)Cc3cccs3)[C@H]2SC1,outcome,[1],inactive
same,Potency,[2],> 20.6 µM
CC(C)(C)NCC(O)c1cc(O)cc(O)c1 (configuration not stated),outcome,[1],inactive
C(=C\c1ccccc1)/CN1CCN(C(c2ccccc2)c2ccccc2)CC1,outcome,[1],inactive
Fc1ccc(C(c2ccc(F)cc2)N2CCN(C/C=C/c3ccccc3)CC2)cc1,outcome,[1],inactive
same,Potency,[2],> 20.6 µM
COCCCC/C(=N\OCCN)c1ccc(C(F)(F)F)cc1,outcome,[1],inactive
same,Potency,[2],> 20.6 µM
COc1ccc(CCN(C)CCCC(C#N)(c2cc(OC)c(OC)c(OC)c2)C(C)C)cc1OC (configuration not stated),outcome,[1],inactive
same,Potency,[2],> 20.6 µM
Cc1nnc(SCC2=C(C(=O)O)N3C(=O)[C@@H](NC(=O)Cn4cnnn4)[C@H]3SC2)s1,outcome,[1],inactive
CCOC(=O)C1=C(C)NC(C)=C(C(=O)OC)C1c1cccc(Cl)c1Cl (configuration not stated),outcome,[1],inactive
same,Potency,[2],> 20.6 µM
COCCc1ccc(OCC(O)CNC(C)C)cc1 (configuration not stated),outcome,[1],inactive
same,Potency,[2],> 20.6 µM
C[N+](C)(C)CCCCCCCCCC[N+](C)(C)C,outcome,[1],inactive
same,Potency,[2],> 46 µM and > 20.6 µM
same,Potency,[3],> 46 µM and > 20.6 µM
same,Potency,[4],inactive
same,Potency,[5],inactive
O=C(CCCN1CCC(O)(c2cccc(C(F)(F)F)c2)CC1)c1ccc(F)cc1,outcome,[1],inactive
same,Potency,[2],> 46 µM
same,Potency,[3],> 46 µM
same,Potency,[4],inactive
same,Potency,[5],inactive
C[C@]12CCC(=O)C=C1CC[C@@H]1[C@@H]2CC[C@@]2(C)[C@H]1CC[C@]2(O)C(=O)CO,outcome,[1],inactive
same,Potency,[2],0.0458 µM (active)
CCCCNC(=O)NS(=O)(=O)c1ccc(C)cc1,outcome,[1],inactive
same,Potency,[2],> 46 µM and > 20.6 µM
same,Potency,[3],> 46 µM and > 20.6 µM
same,Potency,[4],inactive
same,outcome,[15],inactive
same,"activity change, negative = cytotoxicity",[6],-10.4%
same,Potency,[16],inactive
same,Potency,[7],inactive
same,Potency,[17],inactive
same,"activity change, negative = cytotoxicity",[8],-6.67%
same,Potency,[9],inactive
same,Potency,[5],inactive
same,outcome,[18],inactive
same,Potency,[19],inactive
same,outcome,[10],inactive
same,outcome,[11],inactive
same,outcome,[20],inactive
same,outcome,[12],inactive
same,outcome,[13],inactive
same,outcome,[14],inactive
O=C(CCNNC(=O)c1ccncc1)NCc1ccccc1,outcome,[1],inactive
same,Potency,[2],> 46 µM and > 20.6 µM
same,Potency,[3],> 46 µM and > 20.6 µM
same,Potency,[4],inactive
same,Potency,[5],inactive
CCCN(CCC)C(=O)C(CCC(=O)O)NC(=O)c1ccccc1 (configuration not stated),outcome,[1],inactive
same,Potency,[2],> 20.6 µM
O=C(O)CP(=O)(O)O,outcome,[1],inactive
same,Potency,[2],> 46 µM
same,Potency,[3],> 46 µM and > 9.22 µM
same,Potency,[4],inactive
same,Potency,[5],inactive
CN(C)CCOC(=O)COc1ccc(Cl)cc1,outcome,[1],inactive
same,Potency,[2],> 46 µM and > 20.6 µM
same,Potency,[3],> 46 µM and > 20.6 µM
same,Potency,[4],inactive
same,Potency,[5],inactive
CCCCNc1c(C(=O)OCC)c(C)nc2c1cnn2CC,outcome,[1],inactive
same,Potency,[2],> 46 µM and > 20.6 µM
same,Potency,[3],> 46 µM and > 20.6 µM
same,Potency,[4],inactive
Cc1ccc(Cl)c(Nc2ccccc2C(=O)O)c1Cl,outcome,[1],inactive
same,Potency,[2],> 46 µM and > 20.6 µM
same,Potency,[3],> 46 µM and > 20.6 µM
same,Potency,[4],inactive
CO[C@@]1(NC(=O)CSCC#N)C(=O)N2C(C(=O)O)=C(CSc3nnnn3C)CS[C@@H]21,outcome,[1],inactive
same,Potency,[2],> 20.6 µM
C[C@]12C=CC(=O)C=C1CC[C@H]1[C@@H]3C[C@@H](O)[C@](O)(C(=O)CO)[C@@]3(C)C[C@H](O)[C@@]12F,outcome,[1],inactive
same,Potency,[2],0.148 µM (active)
CC(=O)OC(C)C[N+](C)(C)C (configuration not stated),outcome,[1],inactive
same,Potency,[2],> 20.6 µM
Cc1nc2sccn2c(=O)c1CCN1CCC(=C(c2ccc(F)cc2)c2ccc(F)cc2)CC1,outcome,[1],inactive
same,Potency,[2],> 46 µM and > 20.6 µM
same,Potency,[3],> 46 µM
same,Potency,[4],inactive
COc1ccc2c(c1OC)C(=O)O[C@@H]2[C@H]1c2c(cc3c(c2OC)OCO3)CCN1C,outcome,[1],inactive
same,Potency,[2],> 46 µM and > 20.6 µM
same,Potency,[3],> 46 µM
COCCOC(=O)C1=C(C)NC(C)=C(C(=O)OC(C)C)C1c1cccc([N+](=O)[O-])c1 (configuration not stated),outcome,[1],inactive
same,Potency,[2],> 20.6 µM
